From PubChem BioAssay AID1903 (Southern Research Specialized Biocontainment Screening …, 2009)
Hit rate of the full screen: of about 310,000 compounds, about 1,200 (0.39%) were called active. No rule for the calls is given here. These entries were drawn from the full list. Entries with a potency or affinity are not part of this list.

Each compound was assayed against Large T antigen (Simian virus 40) (UniProt P03070) (assay: SV40 large T antigen inhibitors, biochemical (AID 1903)). Settings: SV40 large T antigen ATPase/helicase inhibition assay; at 20 µM; active compounds read high.
Chain of Large T antigen (Simian virus 40) (P03070 whole entry, looked up): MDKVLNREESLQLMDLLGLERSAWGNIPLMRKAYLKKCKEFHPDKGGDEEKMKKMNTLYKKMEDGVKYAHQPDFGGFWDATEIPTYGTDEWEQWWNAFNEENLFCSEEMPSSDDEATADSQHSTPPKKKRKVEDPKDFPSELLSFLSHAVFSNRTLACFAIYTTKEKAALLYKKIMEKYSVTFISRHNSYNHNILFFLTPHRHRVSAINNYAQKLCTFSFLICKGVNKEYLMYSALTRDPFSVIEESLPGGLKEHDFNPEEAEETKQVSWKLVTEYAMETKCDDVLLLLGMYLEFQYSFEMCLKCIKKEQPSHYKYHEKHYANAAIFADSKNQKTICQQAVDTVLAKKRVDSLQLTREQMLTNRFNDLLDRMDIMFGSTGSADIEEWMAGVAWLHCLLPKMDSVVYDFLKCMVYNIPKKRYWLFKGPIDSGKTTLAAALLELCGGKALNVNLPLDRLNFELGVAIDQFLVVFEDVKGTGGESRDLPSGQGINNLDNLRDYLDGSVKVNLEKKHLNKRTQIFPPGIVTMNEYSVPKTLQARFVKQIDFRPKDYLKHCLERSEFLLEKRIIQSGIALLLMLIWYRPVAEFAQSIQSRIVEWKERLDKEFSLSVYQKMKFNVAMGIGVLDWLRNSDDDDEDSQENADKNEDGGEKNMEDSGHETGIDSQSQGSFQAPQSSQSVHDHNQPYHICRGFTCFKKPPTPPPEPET

inhibition, inactive:
O=C1NN(c2ccccc2)C(=O)/C1=C/c1ccc(Sc2cccc3ccccc23)o1 9.56%
O=Cc1ccc(-c2cccc(C(=O)O)c2)o1 8.85%
CCSc1ccccc1C(=O)N1CCN(c2ccccc2F)CC1 4.24%
CC(C)c1ccc(C2/C(=C(\O)c3ccc4c(c3)OCCO4)C(=O)C(=O)N2CCN2CCOCC2)cc1 (stereo not given) 10.8%
Cc1ccc2nc(/C(C#N)=C/c3ccc(O)c(O)c3)[nH]c2c1 36.8%
N#C/C(=C\c1ccncc1)c1nc2ccccc2[nH]1 -51.6%
Cn1c(CSCc2ccc(F)cc2)nnc1SCC(=O)N1CCN(c2ccccc2)CC1 29.3%
CC1=CN2C(=NC(=O)CC2(C)C(=O)N(CC(=O)NC2CCCC2)Cc2ccccc2)C=C1 (stereo not given) 3.88%
Oc1ccc(Nc2nc(-c3ccc4ccccc4c3)cs2)cc1 35.8%
CCCc1cc(=O)[nH]c(Nc2ccc(Cl)cc2)n1 16.6%
COc1c(CC=C(C)C)c(O)cc2oc(=O)c3c4ccc(O)cc4oc3c12 21.6%
Cc1c(O)c2ccccc2oc1=O 8.49%
O=C1C=C(NC2CC2)C2(CCCCC2)O1 6.12%
C=CCN1C(=O)C2C3C=CC(C2C1=O)C1C2C(=O)N(CC=C)C(=O)C2C31 (stereo not given) 0.93%
Cc1oc2c(C)c(O)ccc2c(=O)c1-c1cnn(-c2ccccc2)c1 12.9%
Cc1oc2cc(O)ccc2c(=O)c1-c1cnn(-c2ccccc2)c1 1.6%
CC(C)N1C(=O)CCC1C(=O)NCc1ccco1 (stereo not given) 10.9%
CCOC(=O)C1=C(CC)Nc2ccccc2N=C1NC(=O)Cn1cnc2ccccc2c1=O -2.64%
S=C(NCC1CCCO1)N1CCN(c2ccccc2)CC1 (stereo not given) 8.18%
CC(C)(C)OC(=O)NCCCC[C@H](NC(=O)c1nc[nH]c1C(=O)NC1CCN(C(=O)OC(C)(C)C)CC1)C(=O)OC(C)(C)C 3.23%
Nc1c(-c2cccc([N+](=O)[O-])c2)nc2ccccn12 15.8%
O=[N+]([O-])c1cccc(-c2ncc3ccccn23)c1 -2.83%
Cc1cc(NC(=O)CSCC(=O)Nc2cc(C(F)(F)F)ccc2N2CCCC2)no1 4.79%
Nc1ncnc2c1ncn2CCOc1ccccc1 3.18%
O=C(N/N=C/c1cc(Cl)c(O)c(Cl)c1)c1cc2c(ccc3ccccc32)o1 29.3%
O=C(N/N=C/c1ccc(O)c(Br)c1)c1cc2c(ccc3ccccc32)o1 -8.03%
O=C(CCc1ccccc1)NNC(=O)c1ccccc1F 10.9%
Cc1ccc(Nc2nc(-c3sc(C)nc3C)cs2)cc1 3.8%
Cc1nc(C)c(-c2csc(Nc3ccc(F)cc3)n2)s1 6.12%
COc1ccc(/C(C)=N\NC(=O)c2ccc3c(c2)OCO3)cc1OC 1.47%
Cc1c(NS(=O)(=O)c2cc(C(=O)NCCN(C)C)ccc2Cl)c(=O)n(-c2ccccc2)n1C 10.6%
COc1ccc(N=C2SCC(=O)N2c2ccc(OC)cc2)cc1 13.7%
C=CCN1C(=O)CSC1=Nc1ccc(O)cc1 27.9%
Cc1cccc(C(=O)NCC(=O)NCC2COc3ccccc3O2)c1 (stereo not given) 23.4%
CCOc1c(/C=C(\C#N)C(N)=O)c2ccccc2n1CC 3.23%
COc1ccc(Oc2nc3ccccc3n3cccc23)cc1 5.06%
CCc1ccc2[nH]c(=O)c(C(c3nnnn3CCOC)N3CCN(c4ccc(F)cc4)CC3)cc2c1 (stereo not given) 16.5%
CCc1ccc2[nH]c(=O)c(C(c3nnnn3CCOC)N3CCN(c4ccccc4)CC3)cc2c1 (stereo not given) 6%
CSCc1cc(N2CCOCC2)nc(-c2ccccc2)n1 9.12%
O=C(Cc1ccc([N+](=O)[O-])cc1)c1c(O)cc(O)cc1O 28%
COC(=O)CSC1=NS(=O)(=O)c2ccccc21 5.69%
O=C(CN1C(=O)c2ccccc2S1(=O)=O)Nc1ccccc1 18.1%
NS(=O)(=O)c1ccc(NC(=O)c2cccc(N3C(=O)c4ccccc4C3=O)c2)cc1 7.91%
COC(=O)CCC(=O)Nc1ccc(N=Nc2ccccc2)cc1 8.53%
COc1ccc(-c2nc(-c3ccccc3)[nH]c(=O)c2C#N)cc1 9.65%
Clc1cc(Cl)cc(C2=NC(Cc3ccccc3)CO2)c1 (stereo not given) 4.6%
COc1ccc(C2C(C#N)=C(N)N(N(C)C)C3=C2C(=O)CCC3)cc1 (stereo not given) 6.69%
COc1ccc(C[C@H]2COC(=O)[C@@H]2Cc2ccc(OC3OC(CO)C(O)C(O)C3O)c(OC)c2)cc1OC (stereo not given in full) 11.3%
COc1cc(/C=C/CO)ccc1O[C@@H]1O[C@H](CO)[C@@H](O)[C@H](O)[C@H]1O 1.74%
CCCCOc1ccc(C(=O)NCC(=O)N2CCN(Cc3ccc4c(c3)OCO4)CC2)cc1 14%
COc1ccc(NC(=O)COc2ccc(C)cc2)c([N+](=O)[O-])c1 5.55%
O=C(NCCOCCNC(=O)OCc1ccccc1)OCc1ccccc1 24.2%
CCOC(=O)c1c(NC(C)=O)sc2c(O)c(Br)ccc12 12.8%
CCOC(=O)c1c(NC(C)=O)sc2c(OC)c(Br)ccc12 1.77%
Cc1cc(C)c(C)c(OCCOCCNCc2ccccc2)c1 -32.9%
COc1ccc(NC(=O)CN(C)Cc2c(F)cccc2Cl)cc1S(=O)(=O)N1CCCCC1 4.49%
CN1C(=O)SC(Nc2ccc(F)cc2)C1=O (stereo not given) 20.7%
CN1C(=O)SC(Nc2ccccc2)C1=O (stereo not given) 5.64%
CCN(CC)S(=O)(=O)c1cccc(-c2cn3cc(C)ccc3n2)c1 8.06%
O=C(NCCC1CCCCN1S(=O)(=O)c1ccccc1)C(=O)NCc1ccncc1 (stereo not given) 4.13%
COc1ccc(-c2cc(C(F)(F)F)nc(N3CCN(C)CC3)n2)cc1 1.63%
CC(=O)Nc1ccc(NC(=O)CSc2nc3ccccc3o2)cc1 5.88%
C/C(=N\NC(=O)CSc1nc2ccccc2o1)c1cccc(O)c1 14.6%
C/C(=N/NC(=O)CSc1nc2ccccc2n1C)c1ccco1 -1.06%
C/C(=N/NC(=O)CSc1nc2ccccc2n1C)c1ccncc1 1.08%
O=C(NC1CCCCC1)C1CCCN1S(=O)(=O)c1ccc(Cl)cc1 (stereo not given) -4.64%
O=C(C1CC1)N1CCN(C(c2ccccc2)c2ccccc2)CC1 20.8%
COc1ccc(NC(=S)N2CCC(NC(=O)c3cccc(C)c3)CC2)cc1 19.3%
FC(F)(F)Oc1ccc(Nc2nc3ccccc3o2)cc1 17%
CS(=O)(=O)c1ccccc1C(=O)Nc1cccc(-c2nc3ccccc3o2)c1 6.81%
CCNC(=S)N/N=C/c1ccc(-c2ccccc2)o1 9.76%
CC(C)Cn1c(=O)c2ccccc2c2ccccc2c1=O 13.4%
O=C(NNC(=O)c1ccccc1-n1cccc1)c1ccc(Cl)cc1 6.79%
CCOc1cc(NS(=O)(=O)c2ccc(NC(C)=O)cc2)c(OCC)cc1NC(=O)C(C)C 9.09%
CCOc1cc(NC(=S)NC)c(OCC)cc1NC(=O)c1cccs1 9.37%
CCCCNC(=O)CNC(=O)c1nn(-c2ccc(OC)cc2OC)c(=O)c2ccccc12 4.78%
CN(C)c1ccc(/C=N/O)cc1 37.8%
CN(c1ccccc1)c1ccc(/C=N/N2CCOCC2)cc1 32.7%
CCN(CC)c1ccc(/C=N\NC(N)=O)cc1 24.1%
CCN(Cc1ccccc1)c1ccc(/C=N/N2CCOCC2)cc1 32.1%
COc1cc(OC)cc(C(=O)Nc2ccc(NC(=O)c3ccco3)c(C)c2)c1 20%
CCOC(=O)c1cccc(NC(=O)CN2CCN(c3ccc(OC)cc3)CC2)c1 38.2%
C=CCC1(CC=C)CCCN1C(=O)CC1C(=O)NCCN1Cc1ccc(OC)c(OC)c1 (stereo not given) 10.2%
O=C(NC1CCC(O)CC1)c1cccc2cccnc12 (stereo not given) 3.23%
O=C(NNC(=S)NC(=O)c1ccccc1[N+](=O)[O-])c1ccccc1O 31.4%
O=C(OCC1OC(n2ncc(=O)[nH]c2=O)C(OC(=O)c2ccccc2)C1OC(=O)c1ccccc1)c1ccccc1 (stereo not given) 6.13%
O=C(OCC1OC(n2ccc(=O)[nH]c2=O)C(O)C1OC(=O)c1ccccc1)c1ccccc1 (stereo not given) 11.7%
COC1OC(COC(=O)c2ccccc2)C(OC(=O)c2ccccc2)C1OC(=O)c1ccccc1 (stereo not given) 3.67%
Cc1cn(C2OC(COC(=O)c3ccccc3)C(OC(=O)c3ccccc3)C2OC(=O)c2ccccc2)c(=O)[nH]c1=O (stereo not given) 4.67%
CC(CCc1ccc(O)cc1)NC1C2CC3CC(C2)CC1C3 (stereo not given) 2.61%
Cc1ccc(NC(=O)c2cc3ccccc3cc2O)cc1 0.83%
CCOC(=O)c1nn(-c2ccc3ccccc3c2)cc1O 27.5%
CN(C)c1ccc(/C=N/NC(N)=S)cc1[N+](=O)[O-] 3.04%
Cc1ccc(/C=C2\NC(=S)NC2=O)cc1[N+](=O)[O-] 10.5%
CC(C)OP(=O)(OC(C)C)C(C)NC(=O)Cc1ccccc1 (stereo not given) 8.79%
